{"source": "paper PMC7862700", "about": "“An all-to-all approach to the identification of sequence-specific readers for epigenetic DNA modifications on cytosine”", "assay_in_all_cases": "DAPPL (digital affinity profiling via proximity ligation, sequencing); 10 mM Tris-HCl pH 7.5, 50 mM NaCl, 1 mM DTT, 4% glycerol, room temperature, 30 min; GST-TFs on glutathione beads, 16-mer random dsDNA library, 0.1% formaldehyde crosslink after washing; high values mean tight binding", "conditions_in_all_cases": "protein: recombinant; tags: N-terminal GST; dsDNA, one strand shown", "key": {"[1]": {"target": "T1, FLI1 (Homo sapiens, UniProt Q01543 1-452)", "T1 sequence": "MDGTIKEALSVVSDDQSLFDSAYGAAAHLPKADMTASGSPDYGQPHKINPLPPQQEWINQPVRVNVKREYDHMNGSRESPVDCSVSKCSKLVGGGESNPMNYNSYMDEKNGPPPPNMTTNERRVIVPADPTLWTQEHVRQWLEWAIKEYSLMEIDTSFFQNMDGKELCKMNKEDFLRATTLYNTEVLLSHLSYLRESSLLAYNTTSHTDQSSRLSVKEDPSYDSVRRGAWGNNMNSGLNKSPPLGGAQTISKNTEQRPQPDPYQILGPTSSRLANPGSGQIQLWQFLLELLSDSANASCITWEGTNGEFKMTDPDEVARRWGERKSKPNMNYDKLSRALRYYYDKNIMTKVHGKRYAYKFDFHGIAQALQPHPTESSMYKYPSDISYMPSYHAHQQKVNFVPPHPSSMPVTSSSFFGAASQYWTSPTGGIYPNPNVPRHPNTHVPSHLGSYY", "outline": "(§1)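 Pools of DNA-barcoded human transcription factors, expressed in yeast as GST fusions on glutathione beads and combined with a tag-only sample, were incubated with 200 nmole of a 16-mer random double-stranded DNA library. Incubation took 30 min at room temperature in Tris/NaCl/DTT/glycerol buffer and was followed by washing, 0.1% formaldehyde crosslinking, proximity ligation (BsaI/T4 ligase, 1 h, 37 °C), PCR amplification and sequencing on an Illumina NextSeq500. Binding signal is the ratio of a hexamer's read frequency for a factor to its frequency for the tag-only sample.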"}, "[2]": {"target": "T2, ELK1 (Homo sapiens, UniProt P19419 1-428)", "T2 sequence": "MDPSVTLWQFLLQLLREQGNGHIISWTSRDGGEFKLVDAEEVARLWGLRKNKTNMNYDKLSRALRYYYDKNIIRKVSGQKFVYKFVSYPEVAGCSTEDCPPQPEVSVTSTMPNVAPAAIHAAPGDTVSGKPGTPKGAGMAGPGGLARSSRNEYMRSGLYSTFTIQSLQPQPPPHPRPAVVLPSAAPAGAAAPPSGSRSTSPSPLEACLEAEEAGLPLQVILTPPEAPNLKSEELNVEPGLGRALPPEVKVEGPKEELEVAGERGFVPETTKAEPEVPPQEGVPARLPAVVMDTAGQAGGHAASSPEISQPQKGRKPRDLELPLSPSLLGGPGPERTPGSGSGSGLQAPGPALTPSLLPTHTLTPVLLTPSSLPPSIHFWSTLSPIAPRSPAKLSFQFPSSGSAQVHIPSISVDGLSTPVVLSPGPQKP", "outline": "as §1"}, "[3]": {"target": "T3, GABPA (Homo sapiens, UniProt Q06546 1-454)", "T3 sequence": "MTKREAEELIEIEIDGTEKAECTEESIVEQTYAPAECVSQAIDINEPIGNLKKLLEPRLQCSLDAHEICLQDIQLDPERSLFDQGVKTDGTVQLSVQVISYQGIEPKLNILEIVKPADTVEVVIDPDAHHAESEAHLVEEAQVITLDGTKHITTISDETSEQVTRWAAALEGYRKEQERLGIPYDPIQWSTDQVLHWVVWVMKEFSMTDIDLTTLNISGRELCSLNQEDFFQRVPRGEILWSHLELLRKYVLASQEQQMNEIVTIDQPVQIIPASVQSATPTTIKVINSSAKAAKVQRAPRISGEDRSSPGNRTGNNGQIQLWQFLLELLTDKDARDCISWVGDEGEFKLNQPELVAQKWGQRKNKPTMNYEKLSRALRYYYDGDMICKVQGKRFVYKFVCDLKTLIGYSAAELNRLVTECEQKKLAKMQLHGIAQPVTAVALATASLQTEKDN", "outline": "as §1"}, "[4]": {"target": "T4, ERG (Homo sapiens, UniProt P11308 1-479)", "T4 sequence": "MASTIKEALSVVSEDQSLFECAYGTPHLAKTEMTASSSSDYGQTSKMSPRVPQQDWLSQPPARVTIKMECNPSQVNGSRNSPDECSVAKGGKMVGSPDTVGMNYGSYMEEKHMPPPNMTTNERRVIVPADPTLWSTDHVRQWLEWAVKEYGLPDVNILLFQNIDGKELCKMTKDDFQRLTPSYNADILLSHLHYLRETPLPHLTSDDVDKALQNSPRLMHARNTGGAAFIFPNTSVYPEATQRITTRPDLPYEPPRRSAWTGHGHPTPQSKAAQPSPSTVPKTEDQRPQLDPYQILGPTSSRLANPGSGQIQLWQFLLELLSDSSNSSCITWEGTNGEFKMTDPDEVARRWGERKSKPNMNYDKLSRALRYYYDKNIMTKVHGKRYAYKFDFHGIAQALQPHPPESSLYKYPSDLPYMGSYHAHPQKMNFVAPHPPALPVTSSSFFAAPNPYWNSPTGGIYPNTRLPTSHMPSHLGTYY", "outline": "as §1"}, "[5]": {"target": "ELF1 (Homo sapiens, UniProt P32519 1-619)", "sequence (P32519 whole entry)": "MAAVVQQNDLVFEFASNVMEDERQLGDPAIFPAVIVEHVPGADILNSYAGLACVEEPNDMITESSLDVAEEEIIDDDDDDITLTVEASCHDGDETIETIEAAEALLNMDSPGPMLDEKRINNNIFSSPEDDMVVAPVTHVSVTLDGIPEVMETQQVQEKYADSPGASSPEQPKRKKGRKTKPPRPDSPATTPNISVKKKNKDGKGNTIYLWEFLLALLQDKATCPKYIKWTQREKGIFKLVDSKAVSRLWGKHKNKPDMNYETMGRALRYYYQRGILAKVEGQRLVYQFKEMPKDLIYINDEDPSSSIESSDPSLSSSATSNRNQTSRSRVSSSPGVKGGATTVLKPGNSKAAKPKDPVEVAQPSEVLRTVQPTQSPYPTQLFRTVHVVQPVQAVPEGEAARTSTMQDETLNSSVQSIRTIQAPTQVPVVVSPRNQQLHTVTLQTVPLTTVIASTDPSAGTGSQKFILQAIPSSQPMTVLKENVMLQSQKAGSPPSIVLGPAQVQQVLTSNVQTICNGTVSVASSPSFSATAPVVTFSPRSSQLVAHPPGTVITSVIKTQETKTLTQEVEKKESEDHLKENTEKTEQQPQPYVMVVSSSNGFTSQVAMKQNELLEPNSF", "outline": "as §1"}, "[6]": {"target": "T5, EHF (Homo sapiens, UniProt Q9NZC4 1-300)", "T5 sequence": "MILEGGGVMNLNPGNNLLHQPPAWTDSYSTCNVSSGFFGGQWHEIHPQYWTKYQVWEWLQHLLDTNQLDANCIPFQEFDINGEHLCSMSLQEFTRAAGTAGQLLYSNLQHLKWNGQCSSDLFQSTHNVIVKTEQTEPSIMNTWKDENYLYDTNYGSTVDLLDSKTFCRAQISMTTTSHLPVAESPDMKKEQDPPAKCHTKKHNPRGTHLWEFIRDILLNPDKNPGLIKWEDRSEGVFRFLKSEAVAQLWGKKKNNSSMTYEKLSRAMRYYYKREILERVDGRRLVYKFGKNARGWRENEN", "outline": "as §1"}, "[7]": {"target": "SPI1 (Homo sapiens, UniProt P17947 1-270)", "outline": "as §1"}, "[8]": {"target": "SPIB (Homo sapiens, UniProt Q01892 1-262)", "sequence (Q01892 whole entry)": "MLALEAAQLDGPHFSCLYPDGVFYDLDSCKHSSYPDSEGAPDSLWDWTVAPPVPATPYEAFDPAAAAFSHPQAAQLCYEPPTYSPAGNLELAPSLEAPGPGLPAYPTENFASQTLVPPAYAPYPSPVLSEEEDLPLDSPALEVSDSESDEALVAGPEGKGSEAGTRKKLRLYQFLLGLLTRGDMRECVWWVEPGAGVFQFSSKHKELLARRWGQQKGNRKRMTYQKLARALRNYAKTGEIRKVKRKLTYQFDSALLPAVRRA", "outline": "as §1"}, "[9]": {"target": "T6, ELK3 (Homo sapiens, UniProt P41970 1-407)", "T6 sequence": "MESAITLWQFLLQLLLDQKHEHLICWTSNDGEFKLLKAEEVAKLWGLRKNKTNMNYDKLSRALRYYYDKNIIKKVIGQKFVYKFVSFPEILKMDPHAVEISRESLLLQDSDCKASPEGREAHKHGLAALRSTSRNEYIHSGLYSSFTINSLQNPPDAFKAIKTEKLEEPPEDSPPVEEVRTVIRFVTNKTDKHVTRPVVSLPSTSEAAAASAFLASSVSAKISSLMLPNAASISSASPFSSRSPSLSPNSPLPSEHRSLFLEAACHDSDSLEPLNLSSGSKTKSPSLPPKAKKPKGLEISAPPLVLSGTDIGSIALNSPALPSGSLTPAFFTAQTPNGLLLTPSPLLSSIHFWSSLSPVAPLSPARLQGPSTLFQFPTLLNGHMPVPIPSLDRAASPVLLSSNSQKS", "outline": "as §1"}}}
{"sequence": "TGCCTT", "values": [{"measurement": "binding signal", "setting": "[1]", "result": "1.29 fold enrichment (6-mer frequency, TF over GST control)"}, {"measurement": "binding signal", "setting": "[2]", "result": "1.38 fold enrichment (6-mer frequency, TF over GST control)"}, {"measurement": "binding signal", "setting": "[3]", "result": "1.54 fold enrichment (6-mer frequency, TF over GST control)"}, {"measurement": "binding signal", "setting": "[4]", "result": "1.35 fold enrichment (6-mer frequency, TF over GST control)"}, {"measurement": "binding signal", "setting": "[5]", "result": "1.33 fold enrichment (6-mer frequency, TF over GST control)"}, {"measurement": "binding signal", "setting": "[6]", "result": "1.3 fold enrichment (6-mer frequency, TF over GST control)"}, {"measurement": "binding signal", "setting": "[7]", "result": "1.44 fold enrichment (6-mer frequency, TF over GST control)"}, {"measurement": "binding signal", "setting": "[8]", "result": "1.35 fold enrichment (6-mer frequency, TF over GST control)"}, {"measurement": "binding signal", "setting": "[9]", "result": "1.24 fold enrichment (6-mer frequency, TF over GST control)"}]}
